# Bioassay records as filed in PubChem BioAssay.
# IMPase inh = cell-permeable inhibitors of inositol monophosphatase (IMPase) | CHO-M1 cells, IP1 accumulation, HTRF TR-FRET ratio | 120,000 tested, under 10 active | inhibition (IP1 accumulation), % at 46.1 µM; active = well fitted curve in the direction sought with a large enough effect in the signal ratio, not every such curve was filed as active; inconclusive = small, poorly fitted or top-dose-only effect, or a change in a side signal; inactive = no such curve, though single readings can be large or run the other way; the % refers to the signal ratio;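 note: cells stimulated with carbachol in lithium chloride buffer; plate controls were DMSO basal wells for no effect and reference inhibitor wells for full effect; higher means more IMPase inhibition seen as more IP1 and lower FRET ratio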
#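 CHO-M1 cells (CHO stably expressing M1 receptor), compound up to 46 uM final, stimulated with carbachol (50 uM as added) in buffer with 50mM LiCl, pH 7.4, 30 min at 37C. Cytosolic IP1 read by TR-FRET; AC50 from Hill fits.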
# ALDH1A1 inh = inhibitors of human aldehyde dehydrogenase 1A1. Potency, µM (top dose mostly 75.3 µM), for the others: at the highest dose activity, negative = inhibition, usual class: inhibitors. P00352. AID 1030. Purified ALDH1A1, NADH fluorescence, propionaldehyde substrate. 220,000 compounds, 7.3% hits; active = well fitted inhibition curve with a large enough effect, not every such curve was filed as active; inconclusive = small, poorly fitted or top-dose-only effect, or another doubt; inactive = no such curve, though single readings can be large or run the other way;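 note: potency is the fitted concentration of half-maximal effect; plate controls were no enzyme wells and a reference inhibitor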
# 12-hLO inh = 12-hLO (ALOX12) enzyme inhibition; P18054; purified 12-hLO, xylenol orange hydroperoxide absorbance; Potency, µM (titrated, usually from 57.1 µM), without a hit: at the highest dose activity change, negative = inhibition, most hits filed as inhibitors; 150,000 compounds, 0.12% hits; note: potency is the fitted concentration of half-maximal effect; nearly all actives have a fitted effect of over 55% in size
#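 Xylenol orange chromogenic assay: hydroperoxide from 12hLO oxidises Fe(II), giving red-shifted Fe(III)-XO absorbance. Conditions: 150 nM enzyme, 40 uM arachidonic acid, 25 mM Hepes pH 7.0, 0.01% Triton X-100, 30 min, room temperature.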
# IMPase Li inh = membrane-permeable IMPase blocker, potentiated with lithium. CHO-M1 cells, IP1 TR-FRET (IP-One), carbachol + lithium. 210,000 compounds, 0.35% hits. AID 1457. Potency, µM (series often up to 59.4 µM), inactives show top-dose activity, negative = IMPase inhibition, actives largely listed as inhibitors;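 note: IP1 builds up when IMPase is blocked and the TR-FRET signal falls; potency is the fitted concentration of half-maximal effect; plate controls were basal vehicle for no effect and high inhibitor control for full effect; nearly all actives have a fitted effect of over 50% in size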
#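 CHO cells stably expressing M1 receptor (2000/well) were cultured 16–30 h, then exposed to compounds with a small lithium addition for 30 min at 37C. IP1 was measured by TR-FRET competition; AC50 from Hill fits.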
# HPGD block = inhibitors of human 15-hydroxyprostaglandin dehydrogenase (HPGD) | Potency, µM, inactives show top-dose activity change, negative = inhibition, actives largely listed as inhibitors | AID 894 | 150,000 compounds, 4.3% hits | purified HPGD, NADH fluorescence kinetic, PGE2 substrate | P15428; active = well fitted inhibition curve with a large enough effect, not every such curve was filed as active; inconclusive = small, poorly fitted or top-dose-only effect, or another doubt; inactive = no such curve, though single readings can be large or run the other way; note: potency is the fitted concentration of half-maximal effect
# Target sequence (P15428 whole entry, looked up): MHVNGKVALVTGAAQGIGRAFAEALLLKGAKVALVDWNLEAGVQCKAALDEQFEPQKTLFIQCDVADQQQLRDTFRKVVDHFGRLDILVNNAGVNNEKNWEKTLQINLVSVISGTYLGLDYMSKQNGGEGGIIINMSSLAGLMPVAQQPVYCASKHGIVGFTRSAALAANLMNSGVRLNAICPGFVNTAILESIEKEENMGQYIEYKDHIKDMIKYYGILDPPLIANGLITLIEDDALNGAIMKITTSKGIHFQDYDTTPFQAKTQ
#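 20 nM HPGD preincubated 15 min at room temperature with compound in 50 mM Tris-HCl pH 8, 0.01% Tween 20. Started with 1 mM NAD+ and 30 uM prostaglandin E2; NADH fluorescence (360/450 nm) read 5 times over 30-s intervals, last minus first.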
# NPSR antagonist = neuropeptide S receptor (human) antagonism, cAMP; AID 1461; CHO-NPSR cells, cAMP TR-FRET, antagonist mode; 220,000 compounds, 1% hits; Potency, µM (titrated, usually from 38.3 µM), for inactives: top-dose activity change, negative = inhibition, usual class: inhibitors; note: potency is the fitted concentration of half-maximal effect; nearly all actives have a fitted effect of over 50% in size
# Target sequence (Q6W5P4 whole entry, looked up): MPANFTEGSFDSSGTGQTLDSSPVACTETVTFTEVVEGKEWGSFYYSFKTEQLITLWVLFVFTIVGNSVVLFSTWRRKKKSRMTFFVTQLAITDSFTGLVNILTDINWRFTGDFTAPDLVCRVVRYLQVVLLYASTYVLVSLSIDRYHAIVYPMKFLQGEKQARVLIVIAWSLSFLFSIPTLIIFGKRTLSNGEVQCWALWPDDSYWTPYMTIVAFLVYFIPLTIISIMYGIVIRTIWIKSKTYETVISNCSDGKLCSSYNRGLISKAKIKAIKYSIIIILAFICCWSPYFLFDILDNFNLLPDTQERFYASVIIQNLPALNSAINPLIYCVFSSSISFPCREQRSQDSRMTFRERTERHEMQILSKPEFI
# * = called active by the depositor; ? = inconclusive; . = not tested or not shown; [ ] = dose if it differs, or a comment. In the library only some 8.9% were active in any assay of this set; here they are far more common. Unless noted, calls come from the whole dose curve; as a rule, active = well fitted curve in the direction sought with a large enough effect; inconclusive = small, poorly fitted or top-dose-only effect, or another doubt; inactive = no such curve, though single readings can be large; an effect the other way counts as inactive or inconclusive. Unless noted, % is set by controls: 0 for no effect and ±100 for the full control effect.
SMILES,IMPase inh,ALDH1A1 inh,12-hLO inh,IMPase Li inh,HPGD block,NPSR antagonist
CCOC(=O)CC1=NN(c2ccccc2)C(=O)/C1=C\c1ccc(OC)cc1OC,.,?,-7%,13%,28µM*,-1%
CN(CCCC[C@H](CNCc1ccc(-c2ccccc2)cc1)N1C[C@H](c2ccccc2)N(CCc2ccc(Cl)c(Cl)c2)C(=O)C1=O)Cc1ccc(-c2ccccc2)cc1,.,.,.,.,.,10µM*
COc1cc(CNn2c(C)n[nH]c2=S)cc(Cl)c1OCc1ccc(F)cc1,2,-1%,?,47%[38.3 µM],13µM*,-22%[46.1 µM]
COc1ccc(-c2nc(C3CCCCC3)no2)cc1OC,8,22µM*,-8%,20%[38.3 µM],?,-18%[46.1 µM]
COc1ccc(S(=O)(=O)N(C)c2ccc(C(N)=O)cc2)cc1,3,-5%,-5%,12%[38.3 µM],-7%,-7%[46.1 µM]
Cn1c2ccccc2c2nnc(SCc3nnc(-c4ccccc4)o3)nc21,.,4%,.,2%,.,8%
Cc1ccc(S(=O)(=O)CNC(=S)c2ccc3ccccc3c2)cc1,-6,?,?,13%[38.3 µM],-13%,-1%[46.1 µM]
COc1ccc2cc(C(=O)OC(C)C)sc(=O)c2c1OC,5,5µM*,5%,-2%,?,-20%[46.1 µM]
CCOC(=O)c1ccc(N2C(=O)CC(N3CCC(C(N)=O)(N4CCCCC4)CC3)C2=O)cc1 (configuration not stated),1,8.9µM*,2%,-7%,-13%,13%[46.1 µM]
Cc1ccc(S(=O)(=O)Cn2nnnc2CN2CCCC3(CCCCC3)C2)cc1,7,16µM*,-2%,11%,-13%,?
O=C(Nc1cccc(S(=O)(=O)N2CCCC2)c1)C1CCCN1C(=O)c1cccs1 (configuration not stated),.,.,.,.,.,11%
Oc1ccccc1C(Nc1nccs1)c1ccc2cccnc2c1O (configuration not stated),.,.,.,.,.,-11%
CS(=O)(=O)Nc1nnc(SCC(=O)N(c2ccccc2)c2ccccc2)s1,-4,32µM*,0%,-3%,-17%,3%
CN(C)CCCN(C(=O)CCc1ccccc1)c1nc2ccc(Cl)cc2s1,19,-26%,4%,28%,-11%,?
O=c1[nH]n(-c2ccc(F)cc2)c2ncccc12,3,7%,0%,4%[38.3 µM],18µM*,-12%[46.1 µM]
Cc1ccc(-c2nn(CCC#N)cc2C=C(C#N)C#N)cc1,9,20µM*,0%,7%,-21%,-17%[46.1 µM]
Cn1c(C(=O)N2CCN(C(=O)c3ccco3)CC2)cc2c(=O)n(C)c3ccccc3c21,5,20µM*,-3%,-13%[38.3 µM],-22%,-10%[46.1 µM]
Cc1cccc(-c2c3c(=O)n(C)c(=O)n(C)c3c3c(C)nc4ccccc4n23)c1,9,.,.,.,.,.
CN(C1CCCCC1)S(=O)(=O)c1ccc2c(c1)c(=O)c(C(=O)NCCCN1CCCC1)cn2C,4,5%,0%,-24%[38.3 µM],-5%,-30%[46.1 µM]
COc1ccc(OCC#CCN2CC(C)OC(C)C2)cc1 (configuration not stated),.,6.3µM*,.,4%,.,1%
O=C(Cn1c(=O)n(Cc2ccco2)c(=O)c2c3c(sc21)CCCC3)Nc1ccccc1,8,?,-3%,15%[38.3 µM],-11%,-23%[46.1 µM]
CN1CC[C@@]23c4ccccc4N[C@H]1[C@]21CCN(C)[C@@H]3Nc2ccccc21,-6[20.6 µM],12%[20.9 µM],0%[25.6 µM],-3%,2%,.
Cc1cccc(N2CCN(Cc3cc(=O)n4ccsc4n3)CC2)c1C,-1,10%,-3%,3%[38.3 µM],1%,-8%[46.1 µM]
CCN(CC)c1ccc(NC(=O)c2ccco2)cc1,10,-4%,11%,-6%[38.3 µM],-16%,-20%[46.1 µM]
CCN(CC)CCNC(=O)c1c(C)n(-c2ccccc2)c2cc(Br)c(OC)cc12,6,0.63µM*,1%,-27%[38.3 µM],-6%,-16%[46.1 µM]
SMILES,IMPase inh,ALDH1A1 inh,12-hLO inh,IMPase Li inh,HPGD block,NPSR antagonist
Cc1ccc(NCCC(=O)c2ccc(Cl)c(Cl)c2)cc1,1,0.79µM*,4%,3%[38.3 µM],-15%,-11%[46.1 µM]
COc1ccc(CN2CCOCCOCCOCCOCC2)cc1,.,.,.,.,.,-21%
O=[N+]([O-])c1cccnc1N1CCCCC1,4,-3%,0%,-6%[38.3 µM],-9%,-3%[46.1 µM]
O=C(NCCc1ccccc1)/C(=C/c1ccco1)c1ccccc1,.,22µM*,-5%,6%,-25%,-30%
Cc1ccsc1C(=O)NNC(=O)C1CCCCC1C(=O)O (configuration not stated),4[0.0738 µM],22µM*,2%,0%,-2%,6%[46.1 µM]
Cc1ccc(S(=O)(=O)N(C)C)cc1NC(=O)CSc1ncc(C(F)(F)F)cc1Cl,.,-1%,-2%,1%,-9%,-41%
COC(=O)c1cc(NC(=O)c2cccc(C(F)(F)F)c2)c(=O)oc1C/C=N/OCc1cccc(Cl)c1Cl,-3,6%,-26%,7%[38.3 µM],-13%,0%[46.1 µM]
Cc1nnc(SCc2ccccc2)n(N)c1=O,-19,?,0%,4%,-13%,0%
Nc1ncc([N+](=O)[O-])cc1Br,.,.,.,.,.,-22%
CCn1cc(C(=O)NCc2ccco2)c(=O)c2cc(S(=O)(=O)N3CCC(C)CC3)ccc21,-3,?,-16%,16%[38.3 µM],-21%,?
O=C(O)CC1S/C(=N/N=C/c2ccc(-c3ccccc3[N+](=O)[O-])o2)NC1=O (configuration not stated),3,8.9µM*,-13%,13%[38.3 µM],16µM*,-5%[46.1 µM]
CCOc1ccc(C(=O)CCNC(Cc2cnc[nH]2)C(=O)O)cc1 (configuration not stated),1,1.6µM*,-5%,4%[38.3 µM],-3%,0%[46.1 µM]
O=C(/C=C\Nc1ccc2c(c1)OCO2)c1ccccn1,-9,-11%,-7%,4%[38.3 µM],-11%,5%[46.1 µM]
COc1ccc2c(Cl)c(C(N)=O)sc2c1,?,-1%,-4%,?,-13%,?
Fc1ccc(-c2nc3c4c(-c5ccccc5)c(-c5ccccc5)oc4ncn3n2)cc1,12,.,.,.,.,.
CCOC(=O)c1cnn(-c2c(Cc3ccccc3)c(C)nc3c(-c4ccccc4)c(C)nn23)c1N,5,0.1µM*,1%,27%[38.3 µM],-8%,-18%[46.1 µM]
NC(=O)c1c(NC(=O)c2cnccn2)sc2c1CCCC2,.,20µM*,.,6%,.,-2%
CCc1cc2cc(C)cc(C)c2nc1SCC(=O)N1CCN(C(=O)c2ccco2)CC1,-3,?,3%,-3%[38.3 µM],-13%,?
Cc1ccccc1Oc1cc(-n2ncc(Cl)c(Cl)c2=O)ncn1,.,1.6µM*,-4%,-20%,-17%,2.5µM*
Cc1cc(NC(=O)CSc2ccc(-c3ccc4c(c3)OCO4)nn2)no1,.,3%,.,-19%,.,-39%
COc1ccc(NC(=O)C2CC(=O)n3ncnc3N2)cc1 (configuration not stated),-3,3%,-6%,-3%[38.3 µM],-7%,7%[46.1 µM]
COC(=O)c1ccc(NC(=O)CSc2nc3c(c(=O)n(C)c(=O)n3C)n2Cc2ccccc2)cc1,-9,.,.,.,.,.
